Experiment [1] is described as follows: qHTS assay to identify small molecule antagonists of the estrogen related receptor (ERR) signaling pathway from Tox21 library - cell viability counter screen (AID 1224834). Further: nearly all actives have a fitted effect of over 30% in size. Further: potency means the concentration at half of the fitted maximal effect. In short, it runs like this:
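Multiplexed viability counter screen in ERR cells: 17.5 h compound exposure at 37 C, CellTiter-Fluor added, 30 min at 37 C/5% CO2, fluorescence read.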
Background: qHTS replaces the single test concentration by a dilution series.

Experiment [2] deals with Luciferin 4-monooxygenase (Photinus pyralis) (UniProt P08659). The experiment in a line: qHTS assay to identify small molecule inhibitors of firefly luciferase (AID 1224835). Further: nearly all actives have a fitted effect of over 25% in size. Further: potency means the concentration at half of the fitted maximal effect. In short, it runs like this: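 Biochemical qHTS: compounds run as interplate titrations against purified firefly enzyme, with D-luciferin and ATP each at its KM concentration. Light output recorded by CCD imaging.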

The nature of experiment [3]: qHTS assay to identify small molecule agonists of the constitutive androstane receptor (CAR) signaling pathway - cell viability counter screen (AID 1224836). Further: series mostly up to about 92 µM; nearly all actives have a fitted effect of over 45% in size. In short, it runs like this:
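Counter screen multiplexed with the CAR reporter readout: HepG2 cells co-transfected with hCAR and the CYP2B6-2.2kb construct receive a 15-concentration compound series and 0.75 uM PK11195 (final), then CellTiter-Fluor fluorescence is read after 23 h.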

A short description of experiment [4]: qHTS assay to identify small molecule antagonists of the constitutive androstane receptor (CAR) signaling pathway - cell viability counter screen (AID 1224837). Further: series mostly up to about 92 µM; nearly all actives have a fitted effect of over 45% in size. In outline:
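Read-out: CellTiter-Fluor fluorescence after 23 hr at 37 C/5% CO2. Cells: HepG2 double-stable for hCAR and CYP2B6-2.2kb. Compounds tested at 15 concentrations in the presence of CITCO, final concentration 50 nM.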

For experiment [5], the target named is Nuclear receptor subfamily 1 group I member 3 (Homo sapiens) (UniProt Q14994). The experiment in a line: qHTS assay to identify small molecule antagonists of the constitutive androstane receptor (CAR) signaling pathway (AID 1224838).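 Further: HepG2 cells stably expressing hCAR with CYP2B6 luciferase reporter stimulated by CITCO; nearly all actives have a fitted effect of over 40% in size.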 In outline: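 Read-out: ONE-Glo luciferase luminescence after 30 min at room temperature. HepG2-CYP2B6-hCAR double-stable cells, compounds in 15-point titration plus 50 nM CITCO final, 24 h at 37 C/5% CO2.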

Experiment [6] can be described thus: qHTS assay to identify small molecule antagonists of the estrogen related receptor signaling pathway with the pleiotropic PPARgamma coactivator (PGC) from Tox21 10K library - cell viability counter screen (AID 1224840; active means well fitted cell-killing curve with a large enough effect in the repeat runs, not every such curve was filed as active; further: nearly all actives have a fitted effect of over 40% in size). In short, it runs like this: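 Fluorescence read-out of CellTiter-Fluor viability reagent, added after cells had been exposed to compound in DMSO for 17.5 h at 37 C; 30 min development at 37 C/5% CO2. Cells: PGC/ERR line, 2,000/well.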

A short description of experiment [7]: qHTS assay to identify small molecule antagonists of the estrogen related receptor signaling pathway with the pleiotropic PPARgamma coactivator (PGC) from Tox21 10K library (AID 1224841; call rule not given here; further: series mostly up to about 92 µM; actives are mostly falling curves and most rising ones were filed inactive; nearly all actives have a fitted effect of over 50% in size). In short, it runs like this:
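Luminescence read-out (One-Glo luciferase reagent, 30 min at room temperature) from PGC/ERR cells exposed to DMSO-dissolved test compounds for 18 h at 37 C; cells, 2,000 per well, had been preincubated 6 h before compound transfer.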

A short description of experiment [8]: qHTS assay to identify small molecule agonists of the estrogen related receptor signaling pathway with the pleiotropic PPARgamma coactivator (PGC) from Tox21 10K library (AID 1224842). Further: nearly all actives have a fitted effect of over 15% in size. Further: potency means the concentration at half of the fitted maximal effect. In outline: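 PGC/ERR reporter cell line, 2,000 cells per well, incubated 6 h at 37 C before 23 nL compound in DMSO was added. After 18 h at 37 C, One-Glo luminescence read following 30 min at room temperature.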

Inconclusive results are not listed. Active and inactive are the calls of the source. Unless noted, the call rests on the fitted dose curve; in most records, active means well fitted curve in the direction sought with a large enough effect in the repeat runs; inconclusive means weak or mixed curves; inactive means no such curve, though single readings can be large; an effect the other way counts as inactive or inconclusive.

Chain of Luciferin 4-monooxygenase (Photinus pyralis) (P08659 whole entry, looked up): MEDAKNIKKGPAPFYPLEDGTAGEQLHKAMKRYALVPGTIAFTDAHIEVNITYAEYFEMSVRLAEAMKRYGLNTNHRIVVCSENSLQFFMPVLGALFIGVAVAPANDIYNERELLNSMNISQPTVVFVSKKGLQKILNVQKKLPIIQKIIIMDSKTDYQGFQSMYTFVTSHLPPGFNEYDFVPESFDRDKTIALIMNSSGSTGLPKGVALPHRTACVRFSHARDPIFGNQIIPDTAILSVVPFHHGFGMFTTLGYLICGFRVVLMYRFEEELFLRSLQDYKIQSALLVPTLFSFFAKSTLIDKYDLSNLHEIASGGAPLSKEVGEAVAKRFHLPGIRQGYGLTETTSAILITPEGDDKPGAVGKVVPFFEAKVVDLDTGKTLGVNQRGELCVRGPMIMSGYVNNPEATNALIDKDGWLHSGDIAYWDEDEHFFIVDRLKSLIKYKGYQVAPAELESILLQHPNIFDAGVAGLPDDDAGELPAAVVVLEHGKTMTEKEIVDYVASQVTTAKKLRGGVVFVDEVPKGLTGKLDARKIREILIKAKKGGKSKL
Chain of Nuclear receptor subfamily 1 group I member 3 (Homo sapiens) (Q14994 whole entry, looked up): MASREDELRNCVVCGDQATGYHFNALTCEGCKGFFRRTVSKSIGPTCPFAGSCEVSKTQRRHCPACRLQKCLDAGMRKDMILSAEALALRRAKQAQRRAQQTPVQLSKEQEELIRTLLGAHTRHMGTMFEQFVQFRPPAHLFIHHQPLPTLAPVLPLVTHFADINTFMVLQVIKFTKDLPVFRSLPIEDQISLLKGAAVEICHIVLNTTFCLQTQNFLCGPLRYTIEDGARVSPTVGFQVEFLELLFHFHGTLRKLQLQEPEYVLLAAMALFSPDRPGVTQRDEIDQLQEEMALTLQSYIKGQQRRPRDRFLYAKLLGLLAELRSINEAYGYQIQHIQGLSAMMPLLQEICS

Consider `O=C(O)CN1C(=O)c2cccc3cccc(c23)C1=O`, for which the Potency entry in experiment [1], in experiment [2], in experiment [3], in experiment [4], in experiment [5] and in experiment [6] was “inactive” each time. Besides, the Potency result in experiment [7] and in experiment [8] was “inactive” each time.
As for `CC(=O)OCC(=O)[C@@]1(OC(C)=O)[C@@H](C)C[C@H]2[C@@H]3C[C@H](F)C4=CC(=O)C=C[C@]4(C)[C@@]3(F)[C@@H](O)C[C@@]21C`, the Potency result in experiment [1], in experiment [2], in experiment [3], in experiment [4], in experiment [5] and in experiment [6] was “inactive” throughout.
In the case of `Cc1cn([C@H]2C[C@H](F)[C@@H](CO)O2)c(=O)[nH]c1=O`, the Potency result in experiment [1], in experiment [2], in experiment [3], in experiment [4], in experiment [5] and in experiment [6] was “inactive” in each case.
On to `Oc1cccc2[nH]ccc12`, for which the Potency entry in experiment [1], in experiment [2], in experiment [3], in experiment [4], in experiment [5] and in experiment [6] was “inactive” in each case.
Consider `CCC(=O)OCc1ccc(OC)cc1`, for which the Potency entry in experiment [1], in experiment [2], in experiment [3], in experiment [4], in experiment [5] and in experiment [6] was “inactive” in each case.
For the molecule `COc1cc(OC)c2ccc(=O)oc2c1`, the Potency entry in experiment [1], in experiment [2], in experiment [3], in experiment [4], in experiment [5] and in experiment [6] was “inactive” in each case.
On to `CC(=O)OCCC1CCCCC1`, for which the Potency entry in experiment [1], in experiment [2], in experiment [3], in experiment [4], in experiment [5] and in experiment [6] was “inactive” each time.
For the molecule `Cc1ccc2c(c1)CCCN2`, the Potency entry in experiment [1], in experiment [2], in experiment [3], in experiment [4], in experiment [5] and in experiment [6] was “inactive” each time.
For `COc1cc(S(=O)(=O)Nc2ccccc2)c(OC)cc1N`, the Potency entry in experiment [1], in experiment [2], in experiment [3], in experiment [4], in experiment [5] and in experiment [6] was “inactive” throughout.
For the molecule `CC(O)Cn1cnc2c1c(=O)n(C)c(=O)n2C` (stereo unspecified), the Potency result in experiment [1], in experiment [2], in experiment [3], in experiment [4], in experiment [5] and in experiment [6] was “inactive” in each case. In addition, the Potency entry in experiment [7] and in experiment [8] was “inactive” in each case.
Take `SCCc1cnccn1`: the Potency entry in experiment [1], in experiment [2], in experiment [3], in experiment [4], in experiment [5] and in experiment [6] was “inactive” in each case. The Potency entry in experiment [7] and in experiment [8] was “inactive” each time.
With `C[C@@H]1[C@H](O)[C@@H](C)/C=C/C=C\C=C\C=C\C=C\C=C\C=C\[C@H](O[C@@H]2O[C@H](C)[C@@H](O)[C@H](N)[C@@H]2O)C[C@@H]2O[C@](O)(C[C@@H](O)C[C@@H](O)[C@H](O)CC[C@@H](O)C[C@@H](O)CC(=O)O[C@H]1C)C[C@H](O)[C@H]2C(=O)O` (stereo in doubt), the Potency in experiment [1] was 61.1 µM (active). Also, the Potency entry in experiment [2], in experiment [3], in experiment [4], in experiment [5] and in experiment [6] was “inactive” each time.
Turning to `O=C1OC(=O)c2c(Br)c(Br)c(Br)c(Br)c21`, the Potency result in experiment [1], in experiment [2], in experiment [3], in experiment [4], in experiment [5] and in experiment [6] was “inactive” throughout.
In the case of `Cc1ccc2nc(N)[nH]c(=O)c2c1Sc1ccncc1`, the Potency result in experiment [1], in experiment [2], in experiment [3], in experiment [4], in experiment [5] and in experiment [6] was “inactive” in each case. Besides, the Potency entry in experiment [7] and in experiment [8] was “inactive” throughout.
Take `CC(C)CC(O)CC(C)C`: the Potency result in experiment [1], in experiment [2], in experiment [3], in experiment [4], in experiment [5] and in experiment [6] was “inactive” each time. For the same molecule, the Potency result in experiment [7] and in experiment [8] was “inactive” throughout.
As for `CC(=O)NCCO`, the Potency entry in experiment [1], in experiment [2], in experiment [3], in experiment [4], in experiment [5] and in experiment [6] was “inactive” each time.
Consider `CC(C)(C(=O)c1cccnc1)c1cccnc1`, for which the Potency result in experiment [1], in experiment [2], in experiment [3], in experiment [4], in experiment [5] and in experiment [6] was “inactive” in each case.
Regarding `C=CCOC(=O)COCCC(C)C`, the Potency result in experiment [1], in experiment [2], in experiment [3], in experiment [4], in experiment [5] and in experiment [6] was “inactive” in each case.
Regarding `CCCCCCC(CO)CCCC` (stereo unspecified), the Potency entry in experiment [1], in experiment [2], in experiment [3], in experiment [4], in experiment [5] and in experiment [6] was “inactive” throughout.
In the case of `Cc1ccc(Nc2c(F)cccc2Cl)c(CC(=O)O)c1`, the Potency result in experiment [1], in experiment [2], in experiment [3], in experiment [4], in experiment [5] and in experiment [6] was “inactive” in each case. In addition, the Potency entry in experiment [7] and in experiment [8] was “inactive” in each case.
`CC(C)COC(=O)c1ccc(O)cc1`: the Potency entry in experiment [1], in experiment [3], in experiment [4], in experiment [5] and in experiment [6] was “inactive” throughout. The Potency in experiment [2] was 44.7 µM (active).
`CC(C)(O)c1coc(S(=O)(=O)NC(=O)Nc2c3c(cc4c2CCC4)CCC3)c1`: the Potency entry in experiment [1], in experiment [2], in experiment [3], in experiment [4], in experiment [5] and in experiment [6] was “inactive” in each case.
Take `CC[C@@H](CO)NCCN[C@@H](CC)CO`: the Potency result in experiment [1], in experiment [2], in experiment [3], in experiment [4], in experiment [5] and in experiment [6] was “inactive” in each case. Besides, the Potency entry in experiment [7] and in experiment [8] was “inactive” in each case.
With `CC[C@H]1OC(=O)[C@H](C)[C@@H](O[C@H]2C[C@@](C)(OC)[C@@H](O)[C@H](C)O2)[C@H](C)[C@@H](O[C@@H]2O[C@H](C)C[C@H](N(C)C)[C@H]2O)[C@](C)(O)C[C@@H](C)CN(C)[C@H](C)[C@@H](O)[C@]1(C)O`, the Potency entry in experiment [1], in experiment [2], in experiment [3], in experiment [4], in experiment [5] and in experiment [6] was “inactive” throughout.
Turning to `CCCOC(=O)c1c(Cl)c(Cl)c(Cl)c(Cl)c1C(=O)OCCC`, the Potency result in experiment [1], in experiment [2], in experiment [3], in experiment [4], in experiment [5] and in experiment [6] was “inactive” throughout. In addition, the Potency result in experiment [7] and in experiment [8] was “inactive” each time.
For the molecule `O=C1OC[C@H](Cc2cccc(O)c2)[C@H]1Cc1cccc(O)c1`, the Potency entry in experiment [1], in experiment [2], in experiment [3], in experiment [4], in experiment [5] and in experiment [6] was “inactive” each time.
On to `CC(C)(C)C(O)/C=C/c1ccc2c(c1)OCO2` (stereo unspecified), for which the Potency result in experiment [1], in experiment [3], in experiment [4], in experiment [5] and in experiment [6] was “inactive” each time. For the same molecule, in experiment [2], the Potency was 24.5 µM (active).
Take `COc1ccc(C2C(=O)c3ccccc3C2=O)cc1`: the Potency entry in experiment [1], in experiment [3], in experiment [4], in experiment [5], in experiment [6] and in experiment [7] was “inactive” in each case. In addition, the Potency is 3.09 µM (active) in experiment [2] and 10.6 µM (active) in experiment [8].
For the molecule `O=S(=O)(Cl)c1c(Cl)cccc1Cl`, the Potency entry in experiment [1], in experiment [2], in experiment [3], in experiment [4], in experiment [5] and in experiment [6] was “inactive” throughout.
Regarding `Nc1c(Cl)cc(Cl)cc1[N+](=O)[O-]`, the Potency entry in experiment [1], in experiment [2], in experiment [3], in experiment [4], in experiment [5] and in experiment [6] was “inactive” each time. The Potency entry in experiment [7] is “inactive”. For the same molecule, in experiment [8], the Potency is 5.45 µM (active).
`CCCC(=O)OC(=O)CCC`: the Potency entry in experiment [1], in experiment [2], in experiment [3], in experiment [4], in experiment [5] and in experiment [6] was “inactive” each time.

Source of the values: PubChem BioAssay (Tox21).
